The supplement of paper PMC13380429

System: Vero E6 infected with SARS-CoV-2
Test: inhibition of SARS-CoV-2 cytopathic effect; higher = more antiviral protection, active = above 15
Conditions: 48 h

Measured: inhibition of SARS-CoV-2 cytopathic effect

Cc1cccc(C)c1OCC(=O)N[C@@H](Cc1ccccc1)[C@@H](O)C[C@H](Cc1ccccc1)NC(=O)[C@H](C(C)C)N1CCCNC1=O [lopinavir]
inactive: 1 nM 1.3% | 8.33 nM 1% | 100 nM 1.43% | 833.33 nM 0.57% | 10000 nM 12.6%

COCC[n+]1c2c(n(Cc3cnccn3)c1C)C(=O)c1ccccc1C2=O
inactive: 1 nM 0.33% | 8.33 nM 4.83% | 100 nM 2.74% | 833.33 nM -2.2% | 10000 nM -9.2%

c1ccc(CC2=NCCN2)cc1 [tolazoline]
inactive: 1 nM -0.5% | 8.33 nM 0.92% | 100 nM 1.33% | 833.33 nM 2.41% | 10000 nM -0.69%

COC[C@H]1OC(=O)c2coc3c2[C@@]1(C)C1=C(C3=O)[C@@H]2CCC(=O)[C@@]2(C)C[C@H]1OC(C)=O [wortmannin]
inactive: 1 nM -3.55% | 8.33 nM -1.71% | 100 nM -2.28% | 833.33 nM -4.43% | 10000 nM -2.83%

O=C1CNC(=O)CN1 [piperazinedione]
inactive: 1 nM -1.5% | 8.33 nM -0.79% | 100 nM -1.97% | 833.33 nM -2.42% | 10000 nM -2.4%

O=C(O)CCC(=O)C(=O)O [2-oxoglutaric-acid]
inactive: 1 nM -3.15% | 8.33 nM -0.14% | 100 nM 1.87% | 833.33 nM 0.16% | 10000 nM -2.21%

CCCCCCCCCCCC1=C(O)C(=O)C=C(O)C1=O [embelin]
inactive: 1 nM 0.27% | 8.33 nM -0.22% | 100 nM -1.48% | 833.33 nM -2.76% | 10000 nM -6.88%

O=[N+]([O-])c1cn2c(n1)OC[C@@H](OCc1ccc(-c3ccc(OC(F)(F)F)cc3)nc1)C2
inactive: 1 nM 1.33% | 8.33 nM -0.87% | 100 nM -0.57% | 833.33 nM 4.38% | 10000 nM 0.34%

CC1=C(/C=C/C(C)=C/C=C/C(C)=C/CO)C(C)(C)CCC1 [retinol]
inactive: 1 nM -0.49% | 8.33 nM 0.39% | 100 nM 0.03% | 833.33 nM 2.09% | 10000 nM 2.75%

COc1cc(NS(=O)(=O)c2ccc(N)cc2)ncn1 [sulfamonomethoxine]
inactive: 1 nM 0.65% | 8.33 nM 1.44% | 100 nM -1.17% | 833.33 nM 1.1% | 10000 nM 1.17%

Cc1ccc2nc(N)[nH]c(=O)c2c1Sc1ccncc1 [nolatrexed]
inactive: 1 nM 0.89% | 8.33 nM 3.11% | 100 nM 1.17% | 833.33 nM 2.04% | 10000 nM -2.82%

CC[C@]12C=CCN3CC[C@@]4(c5cc([C@@]6(C(=O)OC)C[C@@H]7C[C@@H](C(C)(F)F)CN(Cc8c6[nH]c6ccccc86)C7)c(OC)cc5N(C)[C@H]4[C@@](O)(C(=O)OC)[C@@H]1OC(C)=O)[C@@H]32 [Vinflunine Ditartrate]
inactive: 1 nM 3.38% | 8.33 nM 3.35% | 100 nM 2.91% | 833.33 nM -2.99% | 10000 nM -3.92%

Cc1ccc(NC(=O)CCCCCC(=O)Nc2ccccc2N)cc1
inactive: 1 nM 2.4% | 8.33 nM 1.59% | 100 nM 0.54% | 833.33 nM 1.31% | 10000 nM 3.57%

CO[C@H]1CC=C2CCN3CCC4=C(CC(=O)OC4)[C@]23C1
inactive: 1 nM 1.56% | 8.33 nM -0.91% | 100 nM 1.32% | 833.33 nM 0.73% | 10000 nM 1.37%

CC(C)CCNc1ncccc1C(=O)N1CCN(Cc2ccccc2)CC1
inactive: 1 nM 0.16% | 8.33 nM 0.21% | 100 nM 1.38% | 833.33 nM 0.33% | 10000 nM -0.35%

COCC1(CO)C(=O)C2CCN1CC2 (stereo not given)
inactive: 1 nM -1.69% | 8.33 nM -1.26% | 100 nM -0.44% | 833.33 nM -0.13% | 10000 nM 4.84%

O=C(NC1CCOCC1)c1ccc(-c2cc(-c3c[nH]nc3-c3ccccn3)ccn2)cc1
inactive: 1 nM 1% | 8.33 nM 0.61% | 100 nM 0.23% | 833.33 nM 4.34% | 10000 nM 3.89%

COc1ccc(C(=O)c2ccccc2)c(O)c1 [oxybenzone]
inactive: 1 nM 0.11% | 8.33 nM 2.31% | 100 nM 0.71% | 833.33 nM 0.2% | 10000 nM 0.65%

COc1ccc(N(C(=O)Oc2c(C)cccc2C)c2ccnc(Nc3ccc(N4CCN(C)CC4)cc3)n2)c(OC)c1
inactive: 1 nM 0.25% | 8.33 nM 1.54% | 100 nM 0.43% | 833.33 nM 0.02% | 10000 nM -1.27%

CCCCCN(C)CCC(O)(P(=O)(O)O)P(=O)(O)O [ibandronate]
inactive: 1 nM 0.68% | 8.33 nM 1.34% | 100 nM 0.79% | 833.33 nM -3.03% | 10000 nM -2.11%

CN(C)C/C=C/C(=O)Nc1ccc(C(=O)Nc2cccc(Nc3ncc(Cl)c(-c4c[nH]c5ccccc45)n3)c2)cc1
inactive: 1 nM -0.79% | 8.33 nM -1.41% | 100 nM -1.48% | 833.33 nM -2.92% | 10000 nM -8.5%

C[C@@]1(F)[C@H](O)[C@@H](CO)O[C@H]1n1ccc(N)nc1=O
inactive: 1 nM 0.11% | 8.33 nM -0.83% | 100 nM -0.8% | 833.33 nM 1.12% | 10000 nM 0.26%

c1ccc(N2CCN(CCCOc3ccc4c(c3)OCO4)CC2)cc1
inactive: 1 nM -0.84% | 8.33 nM -2.11% | 100 nM -4.95% | 833.33 nM -3.5% | 10000 nM -4.64%

CC(=O)NCCc1c(Cc2ccccc2)[nH]c2ccccc12 [luzindole]
inactive: 1 nM 5.27% | 8.33 nM 4.35% | 100 nM 1.82% | 833.33 nM 3.18% | 10000 nM 3.21%

CCC1(C)CC(=O)NC(=O)C1 [bemegride]
inactive: 1 nM -1.73% | 8.33 nM -2.18% | 100 nM -2.05% | 833.33 nM 1.29% | 10000 nM -2.8%

O=C(c1ccc(F)cc1)C1CCN(CCn2c(=O)[nH]c3ccccc3c2=O)CC1 [ketanserin]
inactive: 1 nM 1.58% | 8.33 nM -0.51% | 100 nM -0.25% | 833.33 nM 2% | 10000 nM -1.33%

C[C@H](N)[C@H](O)c1cccc(O)c1 [metaraminol]
inactive: 1 nM 5.57% | 8.33 nM 5.04% | 100 nM 2.34% | 833.33 nM 1.83% | 10000 nM 1.14%

C[C@]12CC[C@@H]3c4ccc(O)cc4CC[C@H]3[C@@H]1C[C@@H](O)[C@@H]2O [estriol]
inactive: 1 nM 2.04% | 8.33 nM 1.38% | 100 nM -1.95% | 833.33 nM -1.63% | 10000 nM -0.19%

Cc1cc(C(=O)Nc2cc(Oc3ccc4nc(NC(=O)C5CC5)cn4n3)ccc2C)n(C)n1
inactive: 1 nM -0.96% | 8.33 nM -3.26% | 100 nM -4.84% | 833.33 nM -7.63% | 10000 nM -4.87%

CC(C)S(=O)(=O)NC[C@H](C)c1ccc(-c2ccc(CCNS(C)(=O)=O)cc2)cc1 [mibampator]
inactive: 1 nM -0.11% | 8.33 nM -1.29% | 100 nM -1.07% | 833.33 nM 1.62% | 10000 nM 4.07%

Oc1cc(O)c2c(c1)O[C@H](c1ccc(O)c(O)c1)[C@@H](O)C2 [cianidanol]
inactive: 1 nM -1.29% | 8.33 nM 0.71% | 100 nM -1.15% | 833.33 nM -0.95% | 10000 nM -2.3%

CC(C)C[C@H](NC(=O)[C@H](CCCCN)NC(=O)[C@H](CCCNC(=N)N)NC(=O)[C@H](C)NC(=O)[C@H](CO)NC(=O)[C@H](CCCCN)NC(=O)[C@H](CCCNC(=N)N)NC(=O)[C@H](C)NC(=O)CNC(=O)[C@@H](NC(=O)[C@H](Cc1ccccc1)NC(=O)CNC(=O)CNC(=O)[C@@H](N)Cc1ccccc1)[C@@H](C)O)C(=O)N[C@@H](C)C(=O)N[C@@H](CC(N)=O)C(=O)N[C@@H](CCC(N)=O)C(=O)O [orphanin-fq]
inactive: 1 nM 1.63% | 8.33 nM -0.61% | 100 nM 0.09% | 833.33 nM 0.66% | 10000 nM 0.4%

CCCCOc1ccc(C(=O)CCN2CCCCC2)cc1 [dyclonine]
inactive: 1 nM 2.76% | 8.33 nM 3.66% | 100 nM 3.14% | 833.33 nM 3.62% | 10000 nM -0.75%

O=C(Nc1cccc(C(F)(F)F)c1)Nc1cc(S(=O)(=O)NC2CC2)ccc1-c1ccsc1
inactive: 1 nM -0.22% | 8.33 nM -0.85% | 100 nM 0.27% | 833.33 nM 0.38% | 10000 nM 0.46%

O=C(O)/C=C1\CCCc2ccccc2[C@H]1O (racemic)
inactive: 1 nM 0.95% | 8.33 nM 1.44% | 100 nM 1.65% | 833.33 nM 1.72% | 10000 nM 4.1%

C[C@H](NCc1ccc(OCc2cccc(F)c2)cc1)C(N)=O [safinamide]
inactive: 1 nM 4.62% | 8.33 nM 5.34% | 100 nM 2.52% | 833.33 nM 0.07% | 10000 nM -0.48%

CC1(C)O[C@@H]2C[C@H]3[C@@H]4CCC5=CC(=O)C=C[C@]5(C)[C@H]4[C@@H](O)C[C@]3(C)[C@]2(C(=O)CO)O1 [desonide]
inactive: 1 nM 1.41% | 8.33 nM 2.82% | 100 nM 5.19% | 833.33 nM 5.19% | 10000 nM 1.37%

Cc1[nH]nc(C(F)(F)F)c1Cc1sc2c(c1C(=O)N1C[C@](C)(O)CO1)c(=O)n(C)c(=O)n2C(C)C
inactive: 1 nM 1.31% | 8.33 nM -1.35% | 100 nM 1.71% | 833.33 nM 0.45% | 10000 nM 2.23%
